# Bioassay records deposited in PubChem by National Center for Advancing Translational Sciences (NCATS).
# p53ts 32C tox – p53ts cell cytotoxicity, permissive temperature | Potency, µM (series often up to 46.1 µM), without a hit: at the top dose activity change, negative = cytotoxicity, actives largely listed as cytotoxic | actives 0.93% (n = 130,000) | H1299-p53A138V at 32C, ATP luminescence viability, 24 h;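 further: 0% = DMSO and -100% = full killing by reference compound; nearly all actives have a fitted effect of over 55% in size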
#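 Viability by ATPlite luminescence after 24 h compound treatment (up to 46 uM) at the permissive 32C. Cells are H1299 carrying p53 A138V. Scale runs from DMSO basal to 100 uM tamoxifen as full kill; AC50 from Hill fits.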
# 12-hLO inh – inhibitors of human 12-lipoxygenase (ALOX12); P18054; purified 12-hLO, xylenol orange hydroperoxide absorbance; Potency, µM (series often up to 57.1 µM), for the others: at the top dose activity change, negative = inhibition, actives largely listed as inhibitors; actives 0.12% (n = 150,000); further: nearly all actives have a fitted effect of over 55% in size
#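 Lipoxygenase turnover measured by absorbance at 573 and 405 nm after Fe-XO development. Human 12hLO 150 nM, arachidonate 40 uM, pH 7.0 Hepes buffer with detergent; 15 min compound preincubation, 30 min reaction.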
# HPGD inh – blocks human HPGD enzyme activity; P15428; purified HPGD, NADH fluorescence kinetic, PGE2 substrate; Potency, µM, for the others: at the highest dose activity change, negative = inhibition, most hits filed as inhibitors; actives 4.3% (n = 150,000); active means well fitted inhibition curve with a large enough effect, not every such curve was filed as active; inconclusive means small, poorly fitted or top-dose-only effect, or another doubt; inactive means no such curve, though single readings can be large or run the other way
# Target sequence (P15428 whole entry, looked up): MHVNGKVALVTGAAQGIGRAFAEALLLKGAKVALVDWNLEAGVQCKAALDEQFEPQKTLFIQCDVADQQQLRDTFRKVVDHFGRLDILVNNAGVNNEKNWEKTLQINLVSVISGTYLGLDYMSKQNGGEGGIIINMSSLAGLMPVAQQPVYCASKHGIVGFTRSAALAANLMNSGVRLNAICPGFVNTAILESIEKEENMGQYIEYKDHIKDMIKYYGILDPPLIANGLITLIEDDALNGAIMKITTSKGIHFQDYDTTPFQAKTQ
#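 20 nM HPGD preincubated 15 min at room temperature with compound in 50 mM Tris-HCl pH 8, 0.01% Tween 20. Started with 1 mM NAD+ and 30 uM prostaglandin E2; NADH fluorescence (360/450 nm) read 5 times over 30-s intervals, last minus first.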
# p53ts 39C kill – cytotoxicity in p53ts cells at nonpermissive temperature | H1299-p53A138V viability at 39C, ATP luminescence, 24 h | AID 902 | Potency, µM (series often up to 46.1 µM), for inactives: at the top dose activity change, negative = cell killing, actives largely listed as cytotoxic | actives 1.5% (n = 130,000); further: nearly all actives have a fitted effect of over 55% in size
# * marks the source's active call; other numbers are inactive results; ? = inconclusive; / = no result shown; [ ] = another dose, or the depositor's remark. Most compounds without a hit are left out; they make up all but 4.4% or so of the library. Unless noted, the call rests on the fitted dose curve; in most records, active means well fitted curve in the direction sought with a large enough effect; inconclusive means small, poorly fitted or top-dose-only effect, or another doubt; inactive means no such curve, though single readings can be large; an effect the other way counts as inactive or inconclusive. Unless noted, on the % scale 0 is the no-effect control and ±100 the full control effect; potency means the concentration at half of the fitted maximal effect.
SMILES,p53ts 32C tox,12-hLO inh,HPGD inh,p53ts 39C kill
CCCNC(=O)c1ccc(Cn2c(=O)c3cccn3c3cccnc32)cc1,0%,/,/,22%
Cc1noc(NS(=O)(=O)c2ccc(N/C=C\C(=O)c3ccncc3)cc2)c1C,/,-7%,-24%,/
Oc1ccc(Nc2nc(-c3ccc4ccccc4c3)cs2)cc1,/,-24%,?,/
CCCOc1ccc(N)cc1N,20µM*,-10%,-14%,-21%
O=C(Nc1nccs1)c1sc2ccccc2c1Cl,/,2%,13µM*,/
Cc1ccc(NC(=O)CCc2c(C)nn(-c3ccc(N4CCCCC4)nn3)c2C)cc1F,?,/,/,13µM*
Fc1ccc(CSc2nc3ncccc3[nH]2)cc1,?,-2%,-23%,?
CC1CCN(C(=O)CSc2nncn2C)CC1,/,-2%,3%,/
Cc1c(-c2ccccc2)nc2c(Cl)cccc2c1C(=O)OCC(=O)c1ccc(F)cc1,17%,/,/,6%
O=C(OCc1nnc(-c2ccccc2)o1)c1ccc2c(c1)OCO2,1%,-21%,7.1µM*,3%
O=C(O[C@@H]1OC2COC(=O)c3cc(O)c(O)c(O)c3-c3c(cc(O)c(O)c3O)C(=O)O[C@@H]([C@H]1O)[C@@H]2O)c1cc(O)c(O)c(O)c1,/,-7%,1.8µM*,/
Cc1ccc(C2C3=C(CCCC3=O)Nc3[nH]c(=S)[nH]c(=O)c32)cc1 (stereo unspecified),8%,?,10µM*,-8%
Oc1c(I)cc(I)c2cccnc12,?,-16%,?,7.9µM*
Cc1nn(Cc2ccccc2Cl)c(Cl)c1C(=O)NCCc1ccccc1,/,-5%,-8%,/
CCOc1cc(/C=C2\N=C(SC)SC2=O)cc([N+](=O)[O-])c1OC(C)=O,/,-6%,16µM*,/
Cc1cc(C)cc(NC(=O)Cn2c(=O)n(CC(=O)NCCc3ccccc3)c(=O)c3ccccc32)c1,?,/,/,20µM*
CCCCNC(=O)c1nn(-c2ccc(CC)cc2)nc1CO,-9%,/,/,?
Cn1c2ccccc2c2c(C(=O)N3CCN(c4cccc(C(F)(F)F)c4)CC3)cn(C3CCCCC3)c(=O)c21,23%,/,/,6%
COc1ccccc1N(O)C1CC(=O)N(c2ccc(F)cc2)C1=O (stereo unspecified),/,-23%,22µM*,/
CCOc1ccc(NC(=O)CSc2oc(-c3ccc(C)cc3)nc2S(=O)(=O)c2ccc(C)cc2)cc1,13µM*,/,/,0.79µM*
N=C1Sc2ccccc2C2=NCCCN12,-9%,?,2.2µM*,?
Cc1nn(CC(=O)Nc2cc(F)ccc2F)c(=O)c2cccn12,-2%,/,/,?
COc1ccc(-n2c(N)c(C(=O)NCc3cccnc3)sc2=S)cc1,/,-1%,-6%,/
CC(NC(=O)CSc1nc2ccccc2c(=O)[nH]1)c1ccccc1 (stereo unspecified),5%,2%,-14%,-5%
CCCCCc1nnc(NC(=O)Cn2cnc3ccccc3c2=O)s1,/,-1%,-5%,22%
SMILES,p53ts 32C tox,12-hLO inh,HPGD inh,p53ts 39C kill
CCOC(=O)c1c(NC(=O)CSc2nnc(-c3ccccc3)n2CC)sc(C(C)=O)c1C,11%,-12%,20µM*,-11%
O=C(CCC1CCCC1)NC1CCCCC1,/,-1%,16µM*,/
Clc1ccc2c(c1)-c1nnc(Br)n1-c1ccccc1S2,0%,-4%,18µM*,-13%
Cc1ccc(NC(=O)c2ccc(NCC3CCCO3)c([N+](=O)[O-])c2)cc1Cl (stereo unspecified),/,-16%,14µM*,/
CC(/C=N/n1c(-c2cccnc2)n[nH]c1=S)=C\c1ccccc1,/,3%,3.2µM*,/
CCOc1ncccc1C(=O)OCc1ccccc1,/,5%,-14%,/
COc1ccc(OC)c(CNC(=O)C2CCN(c3nc4ccccc4nc3C(F)(F)F)CC2)c1,2%,/,/,24%
O=C1CCC(=O)N1OCCCOc1ccc(Br)cc1Cl,-5%,-2%,18µM*,1%
Cc1cc(C)cc(NC(=O)Nc2ccc3nc(N4CCN(C)CC4)cc(C)c3c2)c1,3%,/,/,13µM*
Cc1noc(C)c1-c1ccc2ncnc(N(C)Cc3ccco3)c2c1,2%,2%,13µM*,0%
Cc1sc2nc(SCC(=O)NCc3ccco3)[nH]c(=O)c2c1C,4%,-8%,7.9µM*,4%
Cc1ccc(C)c(Cn2cnc3c(cnn3-c3ccc(F)cc3)c2=O)c1,0%,/,/,-16%
Clc1ccccc1-c1nnc2sc(-c3cccs3)nn12,-9%,4%,28µM*,-1%
CCOc1ccc(NC(=O)C2CCC(CNc3c(N4CCOCC4)c(=O)c3=O)CC2)cc1 (stereo unspecified),/,5%,-18%,/
COc1cc(CNn2nnnc2N)cc(Br)c1OCc1c(Cl)cccc1Cl,/,-3%,16µM*,/
Cc1nn(Cc2ccccc2)c(C)c1NC(=O)CSc1nnc(-c2cc(Cl)ccc2O)n1C,13%,-16%,28µM*,13%
O=C(c1ccc(CSc2nc3ccncc3n2Cc2ccccc2F)cc1)N1CCCCCC1,-20%,/,/,-27%
C=CC1=C(C)C2=NC1=CC1=NC(=CC3=NC(=CC4=NC(=C2)C(C)=C4CCC(=O)O)C(CCC(=O)O)=C3C)C(C=C)=C1C.[Zn],-7%,?,?,-18%
COc1cc(C(=O)NCc2ccccc2)cc(Br)c1OC,/,-2%,22µM*,/
Cc1ccc2oc(-c3ccccc3)nc2c1,/,7%,?,/
c1ccc2sc(SSc3nc4ccccc4s3)nc2c1,-6%[1.84 µM],2%,10µM*,3%
CCOC(=O)C1=C(Cc2ccc(F)cc2)C(=O)c2ccccc2C1=O,/,?,7.9µM*,/
COc1ccccc1CNC(=O)CCn1nc(C)c2c(C)n(-c3ccccc3)nc2c1=O,7%,/,/,3%
COc1cc(CNn2nnnc2N)cc(Br)c1OCC(=O)NC(C)(C)C,/,-2%,-1%,/
CCOc1ccc(/C=C/c2nc3ccccc3n2S(=O)(=O)c2ccc(Br)cc2)cc1,7.9µM*,/,/,7.9µM*
